From PubChem BioAssay (Tox21)
“And” between values parts separate entries of the source, which are not always exact repeats. Identical values can stand only once. The source holds several records for some structures; these can differ, active in one and inactive in another. The source made the active and inactive calls. Unless noted, the call rests on the fitted dose curve; in most records, active means well fitted curve in the direction sought with a large enough effect in the repeat runs; inconclusive means weak or mixed curves; inactive means no such curve, though single readings can be large; an effect the other way counts as inactive or inconclusive.

How the values were obtained:
[1] = qHTS assay for small molecules that induce genotoxicity in human embryonic kidney cells expressing luciferase-tagged ATAD5 - cell viability (AID 651634; calls by dose curve; further: nearly all actives have a fitted effect of over 25% in size; further: potency means the concentration at half of the fitted maximal effect)
How it was run: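 Here HEK293T cells with the ATAD5 luciferase reporter are incubated with test compounds for 15.5 hr, and cytotoxicity is then gauged by measuring protease activity in live cells using fluorescence.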

[2] = qHTS assay to test for compound auto fluorescence at 590 nm (red) in HepG2 cells (AID 720674)
How it was run: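 HepG2 cells, 2,000 per well in MEM with 10% FBS, attached overnight at 37 C, then got 23 nL compound or DMSO. After 1 hr at 37 C, 5% CO2, red fluorescence was read at 540/590 nm against Rose Bengal sodium as reference.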

[3] = qHTS assay to test for compound auto fluorescence at 590 nm (red) in HepG2 cell free culture (AID 720684)
How it was run: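 Auto fluorescence equivalency versus Rose Bengal sodium, red channel Ex/Em 540/590 nm; compounds in cell-free MEM/10% FBS; DMSO vehicle control.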

[4] = qHTS assay to identify small molecule antagonists of the androgen receptor (AR) signaling pathway - cell viability counter screen (AID 743033; further: nearly all actives have a fitted effect of over 45% in size; further: potency means the concentration at half of the fitted maximal effect)
[5] = qHTS assay to identify small molecule antagonists of the thyroid receptor (TR) signaling pathway (AID 743065); further: nearly all actives have a fitted effect of over 55% in size; further: potency means the concentration at half of the fitted maximal effect
How it was run: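 GH3.TRE-Luc rat pituitary cells (two TREs driving luciferase) were dosed with compound, then stimulated with 1 nM T3 (final) for 23.5 h at 37 C. ONE-Glo luminescence was the read-out, with CellTiter-Fluor fluorescence as the cytotoxicity counter-screen.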

[6] = qHTS assay to identify aromatase inhibitors - cell viability counter screen (AID 743084);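 further: cells stimulated with testosterone during compound exposure; nearly all actives have a fitted effect of over 55% in size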; further: potency means the concentration at half of the fitted maximal effect
[7] = qHTS assay for small molecule activators of the heat shock response signaling pathway (AID 743210; active means well fitted activation curve with a large enough effect in the signal ratio in the repeat runs, with a control signal flat, not every such curve was filed as active; inconclusive means weak or mixed curves; the % refers to the signal ratio; further: potency means the concentration at half of the fitted maximal effect;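 on activation: HeLa cells with beta-lactamase reporter driven by heat shock elements; series mostly up to about 63 µM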)
How it was run: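 Following overnight attachment, HSE-bla HeLa cells received test compounds for 5 h at 37 C; beta-lactamase activity was then detected via FRET substrate fluorescence.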

[8] = qHTS assay to identify small molecule agonists of the peroxisome proliferator-activated receptor delta (PPARd) signaling pathway - cell viability counter screen (AID 743211); further: nearly all actives have a fitted effect of over 55% in size; further: potency means the concentration at half of the fitted maximal effect
How it was run: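 Viability was measured as CellTiter-Glo luminescence (30 min, room temperature) in the same wells as the beta-lactamase readout. GeneBLAzer PPARd UAS-bla HEK293H cells received compound after 5 h plating and were incubated 17 h at 37 C.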

[9] = qHTS assay to identify small molecule antagonists of the farnesoid-X-receptor (FXR) signaling pathway - cell viability counter screen (AID 743221; active means well fitted cell-killing curve with a large enough effect in the repeat runs, not every such curve was filed as active; inconclusive means weak or mixed curves, or effect the other way; inactive means no such curve, though single readings can be large or run the other way; further: nearly all actives have a fitted effect of over 50% in size; further: potency means the concentration at half of the fitted maximal effect)
How it was run: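 Cytotoxicity counter screen run in the FXR-bla reporter wells: HEK 293T cells exposed to compound with 50 uM (final) chenodeoxycholic acid for 16 h, 37 C, then viability measured by CellTiter-Glo luminescence after 30 min, room temperature.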

[10] = target: Androgen receptor (Homo sapiens) (UniProt P10275); assay: qHTS assay to identify small molecule antagonists of the androgen receptor (AR) signaling pathway using the MDA cell line in the presence of 0.5 nM R1881 (AID 1259243); further: nearly all actives have a fitted effect of over 50% in size; further: potency means the concentration at half of the fitted maximal effect
How it was run: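 Luminescence from an AR/GR-responsive MMTV-luciferase construct in MDA-kb2 breast carcinoma cells, read 30 min after ONE-Glo, following 16 hr co-treatment with compounds and 0.5 nM R1881.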

[11] = target: Estrogen receptor beta (Homo sapiens) (UniProt Q92731); assay: qHTS assay to identify small molecule antagonists of the estrogen receptor beta (ER-beta) signaling pathway (AID 1259378; active means well fitted inhibition curve with a large enough effect in the signal ratio in the repeat runs, not every such curve was filed as active; inconclusive means weak or mixed curves, or effect the other way; inactive means no such curve, though single readings can be large or run the other way; the % refers to the signal ratio; further: potency means the concentration at half of the fitted maximal effect)
How it was run: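 ER-beta-UAS-bla HEK293T cells in 2% charcoal-stripped FBS medium treated with compound plus 1nM final 17-beta-estradiol for 16 hr at 37C. Beta-lactamase reporter read by FRET substrate fluorescence after 2 hours at room temperature.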

[12] = target: Androgen receptor (Homo sapiens) (UniProt P10275); assay: qHTS assay to identify small molecule agonists of the androgen receptor (AR) signaling pathway in the presence of an antagonist (AID 1259381; calls by dose curve; further: nearly all actives have a fitted effect of over 15% in size; further: potency means the concentration at half of the fitted maximal effect)
How it was run: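 Plated MDA-kb2 cells (3,000/well) were pre-incubated 5hr, given nilutamide (3.0uM final) or buffer, then dosed with compounds in DMSO at 15 concentrations. Luciferase activity was quantified by luminescence after 16hr at 37C.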

[13] = qHTS assay to test for compound auto fluorescence at 460 nm (blue) in HepG2 cells (AID 720687)
How it was run: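 HepG2 cells in MEM with 10% FBS, attached overnight at 37 C, were exposed to compound or DMSO for 1 hr at 37 C, 5% CO2. Blue fluorescence was read at 405/460 nm, with triamterene as reference fluorophore.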

[14] = qHTS assay for identifying genotoxic compounds that show differential cytotoxicity against isogenic chicken DT40 cell lines with known DNA damage response pathways - wild type cell line (AID 743012); further: nearly all actives have a fitted effect of over 60% in size; further: potency means the concentration at half of the fitted maximal effect
How it was run: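 Viability of DNA repair-proficient chicken DT40 cells was assessed by CellTiter-Glo luminescence following 40 h compound exposure at 37 C/5% CO2.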

[15] = qHTS assay for identifying genotoxic compounds that show differential cytotoxicity against isogenic chicken DT40 cell lines with known DNA damage response pathways - Rad54/Ku70 mutant cell line (AID 743015); further: nearly all actives have a fitted effect of over 60% in size; further: potency means the concentration at half of the fitted maximal effect
[16] = qHTS assay to identify small molecule antagonists of the thyroid receptor (TR) signaling pathway - cell viability counter screen (AID 743064); further: nearly all actives have a fitted effect of over 50% in size; further: potency means the concentration at half of the fitted maximal effect
How it was run: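 In-well cytotoxicity read by CellTiter-Fluor (30 min, 37 C) following 23.5 h exposure of GH3 cells bearing a TRE-luciferase sensor. Compounds were added alongside 1 nM (final) T3 to drive TR transactivation.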

[17] = qHTS assay to identify small molecule antagonists of the androgen receptor (AR) signaling pathway using the MDA cell line - cell viability counter screen (AID 743041; further: nearly all actives have a fitted effect of over 45% in size; further: potency means the concentration at half of the fitted maximal effect)
How it was run: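 Compound exposure lasted 16 h at 37C in MDA-kb2 AR-luc cells stimulated with R1881. Protease-based CellTiter-Fluor reagent was applied for the final 30 min and fluorescence measured.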

[18] = qHTS assay to identify small molecule antagonists of the estrogen receptor alpha (ER-alpha) signaling pathway using the BG1 cell line - cell viability counter screen (AID 743081);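 further: compound given together with 17beta-estradiol as the ER stimulus; series mostly up to about 70 µM; nearly all actives have a fitted effect of over 45% in size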
[19] = qHTS assay to identify small molecule that activate the aryl hydrocarbon receptor (AhR) signaling pathway - cell viability counter screen (AID 743086); further: nearly all actives have a fitted effect of over 45% in size; further: potency means the concentration at half of the fitted maximal effect
How it was run: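 HepG2-AhR-luc (HG2L7.5c1) cells, 4000/well, treated 24 h at 37 C with compound; viability measured as CellTiter-Fluor fluorescence after 30 min in the same wells as the luciferase read.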

[20] = target: Estrogen receptor (Homo sapiens) (UniProt P03372); assay: qHTS assay to identify small molecule agonists of the estrogen receptor alpha (ER-alpha) signaling pathway (AID 743075; calls by dose curve;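 further: HEK293 GripTite cells with ER-alpha and UAS-driven beta-lactamase reporter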; further: potency means the concentration at half of the fitted maximal effect)

Measured: Potency

Sequence of Estrogen receptor beta (Homo sapiens) (Q92731 whole entry, looked up): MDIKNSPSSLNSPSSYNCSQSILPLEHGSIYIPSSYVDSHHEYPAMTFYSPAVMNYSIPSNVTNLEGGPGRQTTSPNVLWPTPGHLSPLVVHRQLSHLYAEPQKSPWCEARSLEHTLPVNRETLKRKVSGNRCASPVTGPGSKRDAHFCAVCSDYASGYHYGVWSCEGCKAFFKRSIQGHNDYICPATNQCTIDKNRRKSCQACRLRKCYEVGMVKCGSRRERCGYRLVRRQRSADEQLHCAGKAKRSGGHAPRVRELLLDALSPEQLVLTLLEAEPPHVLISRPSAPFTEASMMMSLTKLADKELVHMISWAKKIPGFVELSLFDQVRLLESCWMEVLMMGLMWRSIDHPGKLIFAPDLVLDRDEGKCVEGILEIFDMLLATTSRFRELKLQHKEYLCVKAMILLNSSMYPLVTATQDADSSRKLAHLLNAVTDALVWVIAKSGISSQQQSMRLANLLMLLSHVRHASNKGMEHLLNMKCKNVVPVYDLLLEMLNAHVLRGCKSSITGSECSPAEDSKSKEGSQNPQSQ
Sequence of Estrogen receptor (Homo sapiens) (P03372 whole entry, looked up): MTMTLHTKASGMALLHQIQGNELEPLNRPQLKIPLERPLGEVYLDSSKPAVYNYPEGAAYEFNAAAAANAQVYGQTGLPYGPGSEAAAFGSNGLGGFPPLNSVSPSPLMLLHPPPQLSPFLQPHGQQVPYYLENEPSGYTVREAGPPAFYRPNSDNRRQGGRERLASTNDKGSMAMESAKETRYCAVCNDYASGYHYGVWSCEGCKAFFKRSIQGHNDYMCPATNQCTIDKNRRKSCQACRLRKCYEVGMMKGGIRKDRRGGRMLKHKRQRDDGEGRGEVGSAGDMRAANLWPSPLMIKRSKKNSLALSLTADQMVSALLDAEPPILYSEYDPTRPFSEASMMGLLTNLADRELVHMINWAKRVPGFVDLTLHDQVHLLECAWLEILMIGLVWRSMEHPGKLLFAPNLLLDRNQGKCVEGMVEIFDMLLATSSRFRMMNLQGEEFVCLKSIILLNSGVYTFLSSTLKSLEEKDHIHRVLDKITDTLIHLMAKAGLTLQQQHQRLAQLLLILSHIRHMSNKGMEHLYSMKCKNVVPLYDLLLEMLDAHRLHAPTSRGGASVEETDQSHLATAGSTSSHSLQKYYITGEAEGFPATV
Sequence of Androgen receptor (Homo sapiens) (P10275 whole entry, looked up): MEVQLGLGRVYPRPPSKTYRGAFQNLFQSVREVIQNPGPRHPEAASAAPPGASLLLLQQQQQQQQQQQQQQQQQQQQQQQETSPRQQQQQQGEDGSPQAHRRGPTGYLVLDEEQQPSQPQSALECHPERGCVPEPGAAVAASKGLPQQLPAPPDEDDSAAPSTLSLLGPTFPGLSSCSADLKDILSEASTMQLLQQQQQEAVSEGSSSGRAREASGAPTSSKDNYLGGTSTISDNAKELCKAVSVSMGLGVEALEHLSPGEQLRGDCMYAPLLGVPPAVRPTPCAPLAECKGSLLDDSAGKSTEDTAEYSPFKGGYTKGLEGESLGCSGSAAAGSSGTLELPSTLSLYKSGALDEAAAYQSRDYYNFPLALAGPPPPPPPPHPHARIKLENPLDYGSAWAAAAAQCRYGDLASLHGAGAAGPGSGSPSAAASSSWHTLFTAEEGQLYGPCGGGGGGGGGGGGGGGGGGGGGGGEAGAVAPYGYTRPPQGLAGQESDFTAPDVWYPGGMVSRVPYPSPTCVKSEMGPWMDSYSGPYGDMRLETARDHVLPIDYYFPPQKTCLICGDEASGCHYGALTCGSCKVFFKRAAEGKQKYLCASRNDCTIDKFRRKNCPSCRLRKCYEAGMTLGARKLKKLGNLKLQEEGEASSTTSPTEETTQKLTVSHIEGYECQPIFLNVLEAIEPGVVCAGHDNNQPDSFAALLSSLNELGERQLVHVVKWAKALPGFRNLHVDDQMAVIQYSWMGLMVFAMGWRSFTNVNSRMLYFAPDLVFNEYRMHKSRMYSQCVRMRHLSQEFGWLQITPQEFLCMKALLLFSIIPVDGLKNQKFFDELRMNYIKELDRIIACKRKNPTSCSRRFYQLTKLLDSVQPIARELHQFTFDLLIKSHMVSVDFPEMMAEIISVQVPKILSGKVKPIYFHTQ

O=[N+]([O-])c1c(Cl)c(Cl)cc(Cl)c1Cl
inactive: [1] | [2] | [3] | [4] | [5] | [6] | [7] | [8] | [9]

ClC(Cl)=C(c1ccc(Cl)cc1)c1ccccc1Cl
active: [10] 9.69 µM | [11] 6.86 µM
inactive: [12]

Cc1cc(C)c(C(=O)P(=O)(c2ccccc2)c2ccccc2)c(C)c1
inactive: [12]
active: [10] 54.5 µM

CC1COC(Cn2cncn2)(c2ccc(Oc3ccc(Cl)cc3)cc2Cl)O1 (stereo not drawn)
active: [14] 1.37 µM | [15] 2.43 µM | [4] 21.9 µM | [16] 48.6 µM | [5] 12.2 µM | [8] 49 µM | [11] 27.3 µM
inactive: [2] | [13] | [7]

Cc1cc(C(C)(C)c2ccc(O)c(C)c2)ccc1O
inactive: [2] | [13] | [14] | [17] | [16] | [18] | [7] | [9] | [12]
active: [10] 4.62 µM

N#Cc1cc([N+](=O)[O-])ccc1N
inactive: [11]

Cc1ccc(N(SC(F)(Cl)Cl)S(=O)(=O)N(C)C)cc1
active: [14] 0.122 µM | [15] 0.137 µM | [4] 3.47 µM | [17] 54.5 µM | [16] 2.73 µM | [5] 2.17 µM | [6] 34.4 µM | [19] 48.6 µM | [8] 19.5 µM | [9] 19.5 µM | [10] 15.4 µM | [11] 13.7 µM
inactive: [3] | [13] | [12]

ClC1=C(Cl)[C@]2(Cl)[C@@H]3[C@@H](Cl)[C@H]4O[C@H]4[C@@H]3C1(Cl)C2(Cl)Cl
active: [14] 61.1 µM | [15] 61.1 µM | [5] 54.5 µM | [8] 54.9 µM
not listed: [7] | [10] | [12] | [16]
inactive: all other assays above

CCOC(=O)C(O)(c1ccc(Cl)cc1)c1ccc(Cl)cc1
active: [14] 6.18 µM and 19.3 µM | [15] 3.9 µM and 17.2 µM | [4] 7.84 µM | [17] 61.8 µM | [16] 6.18 µM | [5] 4.91 µM and 61.1 µM | [6] 6.18 µM | [8] 13.9 µM and 43.6 µM | [10] 13.8 µM and 21.7 µM | [11] 30.9 µM and 54.5 µM
61.8 µM (active) and inactive: [19]
44.1 µM (active) and inactive: [9]
inactive: [2] | [3] | [13] | [20] | [18] | [7] | [12]

O=C(c1ccccc1)C(Cl)Cl
active: [10] 4.33 µM
inactive: [12]

O=S(=O)(C(Cl)(Cl)Cl)C(Cl)(Cl)Cl
active: [10] 17.2 µM
inactive: [12]

Cc1nnc2n1-c1sc(CCc3ccc(CC(C)C)cc3)cc1C(c1ccccc1Cl)=NC2C (stereo not drawn)
inactive: [3] | [13] | [4] | [20] | [6] | [19]
active: [14] 11.9 µM | [15] 13.3 µM | [16] 15 µM | [5] 11.9 µM | [8] 29.8 µM

Nc1ccc([N+](=O)[O-])cc1
active: [1] 54.5 µM | [14] 13.7 µM | [4] 54.9 µM | [17] 30.6 µM | [5] 61.1 µM | [19] 40.9 µM | [10] 8.63 µM | [12] 61.1 µM
inactive: [2] | [3] | [13]

COc1cc(OC)c(OC)cc1C=O
active: [6] 59.3 µM
inactive: [1] | [2] | [3] | [13] | [17] | [20] | [18] | [9] | [11] | [12]

ClC1=C(Cl)C(Cl)(Cl)C(Cl)=C1Cl
active: [7] 52.9 µM

O=C1C(I)=CC(=C(c2cc(I)c(O)c(I)c2)c2ccccc2C(=O)O)C=C1I
active: [5] 29.8 µM and 23.7 µM
not listed: [1] | [3] | [8] | [10] | [11] | [12] | [16]
inactive: all other assays above

CNC(=O)Oc1cc(C)c(SC)c(C)c1
active: [12] 12.2 µM

OC(Cc1ccccc1Cl)(Cn1[nH]cnc1=S)C1(Cl)CC1 (stereo not drawn)
inactive: [12]
active: [10] 54.5 µM

OCC(c1ccc(Cl)cc1)c1ccc(Cl)cc1
active: [15] 15.4 µM | [4] 43.6 µM | [16] 61.1 µM | [5] 61.1 µM
inactive: [1] | [3] | [20] | [18] | [19] | [8] | [9]

c1ccc2c(c1)Sc1ccccc1N2CC1CN2CCC1CC2 (stereo not drawn)
active: [14] 5.96 µM | [15] 8.41 µM | [8] 10.6 µM | [9] 18.8 µM
inactive: [2] | [18] | [6]

Nc1ccc(Cl)cc1[N+](=O)[O-]
inactive: [7]

O=C(Nc1ccccc1-c1ccc(Cl)cc1)c1cccnc1Cl
inactive: [1] | [2] | [3] | [13] | [20] | [18] | [6] | [19]
active: [15] 66.7 µM | [5] 57.8 µM

CCN(CC)C(=O)Cl
inactive: [10] | [11] | [12]

Oc1c(I)cc(I)cc1I
inactive: [10] | [12]

Nc1ccc(Cl)cc1Cl
inactive: [7]

CN1CSC(=S)N(C)C1
active: [14] 6.08 µM and 5.43 µM | [15] 6.08 µM and 4.84 µM | [4] 5.47 µM and 3.46 µM | [17] 24.3 µM | [16] 30.5 µM | [5] 3.05 µM and 3.85 µM | [6] 10.8 µM and 27.2 µM | [8] 3.87 µM | [9] 12.3 µM | [11] 24.2 µM
inactive: [1] | [3] | [13] | [20] | [18]

C=CC(=O)OCCCCCCCC(C)C
inactive: [11]

COc1ccc(C(c2ccc(OC)cc2)C(Cl)(Cl)Cl)cc1
inactive: [1] | [2] | [3] | [18] | [19] | [9]
active: [15] 39.2 µM | [16] 36.2 µM | [5] 24.2 µM | [20] 19.4 µM [inconclusive]

Clc1ccccc1-c1ccccc1Cl
not listed: [2] | [3] | [5] | [6] | [10] | [11] | [12] | [20]
inactive: all other assays above

Brc1ccc(Br)c(Br)c1
inactive: [7]

CO/C=C(/C(=O)OC)c1ccccc1Oc1cc(Oc2ccccc2C#N)ncn1
active: [1] 7.31 µM | [14] 0.0731 µM | [15] 0.312 µM | [4] 18.5 µM | [17] 21.7 µM | [16] 33.6 µM | [5] 0.411 µM | [6] 58.1 µM | [19] 37.6 µM | [10] 5.81 µM
inactive: [2] | [13] | [20] | [7] | [12]
